Assay [1] concerns the target Cytochrome P450 3A4 (Homo sapiens) (UniProt P08684). In words: qHTS Assay for Inhibitors and Substrates of Cytochrome P450 3A4 (AID 884). Note: potency is the fitted concentration of half-maximal effect; nearly all actives have a fitted effect of over 50% in size. An outline of the steps: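 Luminescent readout of luciferin produced by CYP3A4 (20 nM) dealkylation of Luciferin-PPXE, 25 uM (its KM). NADPH-driven reaction ran 60 min at RT after 10 min compound preincubation; data scaled to 57 uM ketoconazole as 100% inhibition.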

Assay [2] in a line: Confirmation and Secondary Assay for Modulators of Hemoglobin Beta Chain Splicing at IVS2 654 locus (AID 910).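 Note: HeLa cells stably carrying EGFP split by mutant beta-globin IVS2-654 intron.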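 Note: potency is the fitted concentration of half-maximal effect; potency of activators that raise GFP signal by restoring correct splicing.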 Summed up: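 HeLa cells stably expressing EGFP interrupted by β-globin IVS2-654 intron, seeded overnight in Opti-MEM/2% FCS, then treated 2 days at 37 °C. Restored splicing read as total peak GFP intensity per well by laser scanning cytometry (488 nm excitation, 500–520 nm emission); 500 nM antisense PNA as control.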

Assay [3] in a line: Confirmation and Secondary Assay for Modulators of Hemoglobin Beta Chain Splicing at IVS2 705 locus (AID 930).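 Note: HeLa cells stably expressing the EGFP-705 splicing reporter; GFP fluorescence per well restored by corrected splicing of the IVS2-705 intron in EGFP; % of control where 0% means no effect.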 Summed up:
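Secondary splice-site specificity test uses HeLa expressing CMV-driven EGFP interrupted by IVS2-705; cells were treated 2 days at 37C with 500 nM antisense PNA as positive control.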

Assay [4] can be described thus: qHTS Assay for Lipid Storage Modulators (AID 1519; calls by dose curve). To be noted: Drosophila S3 cells, BODIPY lipid droplet/cell ratio, laser cytometry, cells loaded with oleic acid; for activity change, negative = inhibition: at 57.5 µM (top of the series). Summed up: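 Cells seeded at 5,000 per well were treated with compounds over a concentration series and loaded with oleic acid (400 uM, as added). Lipid droplet fluorescence (488 nm excitation, 500-530 nm channel) was read by laser-scanning cytometry and normalized to 20 uM Triacsin C.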

Assay [5] concerns the target Rap guanine nucleotide exchange factor 3 (Homo sapiens) (UniProt O95398). The assay is described as follows: Confirmatory qHTS for agonist of cAMP-regulated guanine nucleotide exchange factor 3 (EPAC1) (AID 1645881).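 Note: EPAC1 catalysed release of BODIPY-GDP from Rap1B seen as fluorescence loss; 100% = effect of cAMP agonist control; nearly all actives have a fitted effect of over 75% in size.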
Assay [6] has as its target Rap guanine nucleotide exchange factor 4 (Homo sapiens) (UniProt Q8WZA2). The assay is described as follows: Confirmatory qHTS for agonist of cAMP-regulated guanine nucleotide exchange factor 4 (EPAC2) (AID 1645884).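 Note: nucleotide exchange releases bodipy-GDP from Rap1 and this lowers its fluorescence; % is set by controls: 0 for no effect and ±100 for the full control effect; nearly all actives have a fitted effect of over 65% in size.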
Assay [7] has the same target. The assay is described as follows: Confirmatory qHTS for antagonist of cAMP-regulated guanine nucleotide exchange factor 4 (EPAC2) (AID 1645885). Note: potency is the fitted concentration of half-maximal effect; nearly all actives have a fitted effect of over 25% in size.
For assay [8], the target named is Lysosomal acid glucosylceramidase (Homo sapiens) (UniProt P04062). In words: Glucocerebrosidase-p2 (AID 348; in the data active = potency below about 10 µM; note: potency is the fitted concentration of half-maximal effect). To be noted: purified GBA, blue fluorogenic substrate, 40 min. Summed up:
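Normal human glucocerebrosidase (0.2 nM) with blue fluorogenic substrate (80 uM final) in citrate/phosphate pH 5.9 with 10mM sodium taurocholate, 0.01% tween-20; 40 min RT, NaOH/glycine stop; fluorescence Ex 365/Em 440; AC50 from a titration from 0.6 nM upwards.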

The nature of assay [9]: AP1 Signaling Pathway (AID 357; active = well fitted curve in either direction with a large enough effect, not every such curve was filed as active;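 note: ME-180 reporter cells stimulated with EGF at its EC50 level; % is set by controls: 0 for no effect and ±100 for the full control effect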). The following applies: ME-180 AP-1-bla reporter, EGF-induced, beta-lactamase ratio, 5 h; at 7.69 µM (top of the series) unless noted. An outline of the steps:
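A ratiometric CCF4 readout (405 nm excitation; 460 and 530 nm emission) quantified AP-1-driven beta-lactamase in ME-180 cells after 5 h with compound and EC50 EGF; AC50 values were derived for activators and inhibitors.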

In assay [10] the target is Cytochrome P450 1A2 (Homo sapiens) (UniProt P05177). The assay is described as follows: p450-cyp1a2 (AID 410; calls by dose curve; note: potency is the fitted concentration of half-maximal effect). An outline of the steps: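 20nM CYP1A2, 100uM Luciferin-ME (=Km), 100mM KPO4; cpd 10 min RT; +NADPH regen, 60 min RT; stop/detect 20 min; luminescence. Normalized to furafylline 57 uM = full inhibition.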
Assay [11] in a line: NFAT Signaling Pathway (AID 444; active = well fitted curve in either direction with a large enough effect, not every such curve was filed as active;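 note: carbachol stimulus at about its EC50 of 1 µM final; % is set by controls: 0 for no effect and ±100 for the full control effect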). The following applies: Jurkat NFAT-bla M1, carbachol, beta-lactamase ratio, 5 h; at 7.69 µM (top of the series) unless noted. An outline of the steps: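 Jurkat cells with NFAT-driven β-lactamase reporter and co-expressed M1 receptor, stimulated with carbachol (final 1 uM, ~EC50), compound titration, 5 h at 37 °C. CCF4 loaded 1 h at RT; 460/530 nm ratio gave %activity and AC50.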

The nature of assay [12]: Stat Signaling Pathway (AID 446; active = well fitted curve in either direction with a large enough effect, not every such curve was filed as active;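 note: ME-180 cervical cancer cells given 40 pM IL-6 alongside compound; SIE-controlled beta-lactamase reporter measured as 460/530 nm FRET emission ratio; % is set by controls: 0 for no effect and ±100 for the full control effect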). The following applies: ME-180 (cervical carcinoma) SIE beta-lactamase reporter, IL-6 stimulated, 5 h; at 7.69 µM (top of the series) unless noted. Summed up:
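Emission at 460 and 530 nm (excitation 405 nm) reports SIE-controlled beta-lactamase in ME-180 cells. Cells received compound with 40 pM IL-6 for 5 hrs at 37 C; data scaled between 300 pM IL-6 and 125 nM JAK-inhibitor controls.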

The target in assay [13] is Glucocorticoid receptor (Homo sapiens) (UniProt P04150). The assay is described as follows: GR-GFP Redistribution (AID 450;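 active = compounds whose dose series gives a full or clear partial fitted curve of increased nuclear translocation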; note: potency is the fitted concentration of half-maximal effect). The following applies: U2OS GR-GFP nuclear translocation, laser cytometry, 2 h.
For assay [14] the target is unchanged. The assay is described as follows: GR-EFC Redistribution (AID 451; calls by dose curve; note: potency is the fitted concentration of half-maximal effect). To be noted: CHO-K1 GR-EFC translocation, beta-gal luminescence, 2 h. Summed up: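 CHO-K1 cells expressing nuclear EA and GR-ED fragments of b-gal; compounds titrated up to 46 uM final, 2 h at 37 C. GR nuclear translocation read as complemented b-gal luminescence after 1 h RT detection.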
Assay [15] addresses Mitogen-activated protein kinase 10 (Mus musculus) (UniProt Q61831). The assay is described as follows: JNK3 AlphaScreen Assay (AID 530; active = well fitted curve in either direction with a large enough effect, not every such curve was filed as active;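 note: kinase came from lysate of stimulated human HepG2 cells; signal reports phosphorylation of biotinylated GST-cJun 1-79 at Ser73 with 10 µM ATP; % is set by controls: 0 for no effect and ±100 for the full control effect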). Summed up:
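HepG2 lysate (IL-1b/TNFa pre-activated) + biotin-GST-cJun 1-79 + anti-pSer73 cJun; cpd titration, 15 min RT; ATP 10 uM start; Tris pH 7.6, MgCl2, DTT, vanadate; beads in EDTA buffer; AlphaScreen.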

Assay [16] concerns the target 3',5'-cyclic-AMP phosphodiesterase 4B (Homo sapiens) (UniProt Q07343). In words: qHTS Assay for Inhibitors of PDE-IV (AID 607; active = well fitted activation curve with a large enough effect in the main read-out, with a control signal flat, not every such curve was filed as active; note: % of control where 0% means no effect). An outline of the steps:
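The readout is membrane depolarisation from a cAMP-sensing CNG channel, detected with a potential dye at ex 535/em 590. Cells were HEK293-derived (endogenous PDE-IV) at 1000 cells/well, titrated up to 22.9 uM final.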

Assay [17] addresses Dual specificity protein kinase CLK4 (Homo sapiens) (UniProt Q9HAZ1). The assay is described as follows: qHTS Assay for Inhibitors of CDC-like Kinase 4 (Kinase-Glo Assay) (AID 1770). Note: nearly all actives have a fitted effect of over 65% in size. Note: potency is the fitted concentration of half-maximal effect. Summed up:
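25 nM Clk4 with 100 uM RS repeat peptide and 1 uM ATP (final) in Tris pH7.5, 10 mM MgCl2, 4.5 h at room temperature. Remaining ATP measured by Kinase-Glo luciferase luminescence.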

The target of assay [18] is Ubiquitin carboxyl-terminal hydrolase 1 (Homo sapiens) (UniProt O94782). The assay is described as follows: Inhibitors of USP1/UAF1: Pilot qHTS (AID 504865).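 Note: rhodamine fluorescence freed from ubiquitin-rhodamine substrate followed over time; top concentration of the series differs between compounds; % is set by controls: 0 for no effect and ±100 for the full control effect; nearly all actives have a fitted effect of over 35% in size.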 An outline of the steps:
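USP1/UAF1 complex at 1 nM preincubated 15 min at room temperature with compound, then Ub-Rho substrate added at 150 nM final. Fluorescence (480/540 nm) read kinetically in 50 mM HEPES pH 7.8, 0.5 mM EDTA, 1 mM TCEP, 0.1 mg/ml BSA, 0.01% Tween-20.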

The target of assay [19] is Cytochrome P450 3A4 (Homo sapiens) (UniProt P08684). In words: qHTS Assay for Activators of Cytochrome P450 3A4 (AID 885). Note: nearly all actives have a fitted effect of over 65% in size. An outline of the steps: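 Activators are scored by enhanced luminescence from CYP3A4 conversion of luciferin-PPXE (25uM, equal to KM) to luciferin, after 60 min at RT with an NADPH-regenerating system.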
Setting [20] is: measured here: cell count channel max response.
Setting [21] is: measured here: lipid channel max response.

Records with an inconclusive call do not appear. The source made the active and inactive calls. Unless noted, calls come from the whole dose curve; as a rule, active = well fitted curve in the direction sought with a large enough effect; inconclusive = small, poorly fitted or top-dose-only effect, or another doubt; inactive = no such curve, though single readings can be large; an effect the other way counts as inactive or inconclusive.

The source of these data is PubChem BioAssay (NCATS).

Chain of Dual specificity protein kinase CLK4 (Homo sapiens) (Q9HAZ1 whole entry, looked up): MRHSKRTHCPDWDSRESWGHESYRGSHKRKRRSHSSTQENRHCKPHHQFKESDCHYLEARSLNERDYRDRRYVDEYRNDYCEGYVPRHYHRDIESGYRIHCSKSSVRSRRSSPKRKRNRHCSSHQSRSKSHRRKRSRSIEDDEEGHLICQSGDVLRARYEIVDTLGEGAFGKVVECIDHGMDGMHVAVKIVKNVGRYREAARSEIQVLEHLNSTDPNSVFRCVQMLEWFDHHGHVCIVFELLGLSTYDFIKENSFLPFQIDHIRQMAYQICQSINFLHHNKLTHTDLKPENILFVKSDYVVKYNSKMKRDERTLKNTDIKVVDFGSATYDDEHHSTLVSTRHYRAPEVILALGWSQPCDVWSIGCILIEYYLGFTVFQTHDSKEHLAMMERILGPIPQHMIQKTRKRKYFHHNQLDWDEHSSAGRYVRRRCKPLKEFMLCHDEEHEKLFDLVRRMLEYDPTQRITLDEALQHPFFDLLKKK
Chain of Rap guanine nucleotide exchange factor 3 (Homo sapiens) (O95398 whole entry, looked up): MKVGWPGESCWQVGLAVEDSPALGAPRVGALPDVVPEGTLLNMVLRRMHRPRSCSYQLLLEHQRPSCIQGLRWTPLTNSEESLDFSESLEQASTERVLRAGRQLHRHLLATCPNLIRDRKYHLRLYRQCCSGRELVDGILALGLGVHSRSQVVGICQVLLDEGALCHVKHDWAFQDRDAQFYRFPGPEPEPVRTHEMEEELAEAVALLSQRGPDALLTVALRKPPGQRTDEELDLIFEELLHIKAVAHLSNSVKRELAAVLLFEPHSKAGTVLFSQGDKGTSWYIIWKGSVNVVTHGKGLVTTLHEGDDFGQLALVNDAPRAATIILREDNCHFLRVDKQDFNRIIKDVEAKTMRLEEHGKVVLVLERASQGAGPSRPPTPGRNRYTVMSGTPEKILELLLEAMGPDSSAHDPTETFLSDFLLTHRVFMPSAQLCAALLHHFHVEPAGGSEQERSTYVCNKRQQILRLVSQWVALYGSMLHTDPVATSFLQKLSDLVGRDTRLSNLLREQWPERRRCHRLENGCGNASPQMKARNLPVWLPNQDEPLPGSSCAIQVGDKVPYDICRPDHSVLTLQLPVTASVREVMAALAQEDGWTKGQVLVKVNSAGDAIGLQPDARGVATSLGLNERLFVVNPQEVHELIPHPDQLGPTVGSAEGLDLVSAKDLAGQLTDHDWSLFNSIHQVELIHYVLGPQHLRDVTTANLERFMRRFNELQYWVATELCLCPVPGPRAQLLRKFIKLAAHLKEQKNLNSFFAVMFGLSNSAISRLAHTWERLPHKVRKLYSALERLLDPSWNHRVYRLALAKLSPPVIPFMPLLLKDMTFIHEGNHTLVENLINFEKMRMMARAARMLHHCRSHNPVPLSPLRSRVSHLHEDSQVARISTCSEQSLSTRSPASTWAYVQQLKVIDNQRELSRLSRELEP
Chain of Cytochrome P450 1A2 (Homo sapiens) (P05177 whole entry, looked up): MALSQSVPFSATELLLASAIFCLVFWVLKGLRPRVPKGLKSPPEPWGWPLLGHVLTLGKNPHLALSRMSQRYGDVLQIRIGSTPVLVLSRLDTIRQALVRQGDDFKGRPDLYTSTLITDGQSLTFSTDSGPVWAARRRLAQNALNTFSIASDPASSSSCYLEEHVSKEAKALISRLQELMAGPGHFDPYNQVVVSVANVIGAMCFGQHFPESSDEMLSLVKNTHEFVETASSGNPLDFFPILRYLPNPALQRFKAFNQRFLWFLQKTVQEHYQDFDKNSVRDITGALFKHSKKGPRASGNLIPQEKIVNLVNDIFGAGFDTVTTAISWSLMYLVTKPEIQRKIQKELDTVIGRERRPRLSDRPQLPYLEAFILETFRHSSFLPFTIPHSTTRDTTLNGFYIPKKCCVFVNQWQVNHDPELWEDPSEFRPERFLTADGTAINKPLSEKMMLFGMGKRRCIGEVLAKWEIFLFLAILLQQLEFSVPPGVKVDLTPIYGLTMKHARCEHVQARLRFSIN
Chain of Ubiquitin carboxyl-terminal hydrolase 1 (Homo sapiens) (O94782 whole entry, looked up): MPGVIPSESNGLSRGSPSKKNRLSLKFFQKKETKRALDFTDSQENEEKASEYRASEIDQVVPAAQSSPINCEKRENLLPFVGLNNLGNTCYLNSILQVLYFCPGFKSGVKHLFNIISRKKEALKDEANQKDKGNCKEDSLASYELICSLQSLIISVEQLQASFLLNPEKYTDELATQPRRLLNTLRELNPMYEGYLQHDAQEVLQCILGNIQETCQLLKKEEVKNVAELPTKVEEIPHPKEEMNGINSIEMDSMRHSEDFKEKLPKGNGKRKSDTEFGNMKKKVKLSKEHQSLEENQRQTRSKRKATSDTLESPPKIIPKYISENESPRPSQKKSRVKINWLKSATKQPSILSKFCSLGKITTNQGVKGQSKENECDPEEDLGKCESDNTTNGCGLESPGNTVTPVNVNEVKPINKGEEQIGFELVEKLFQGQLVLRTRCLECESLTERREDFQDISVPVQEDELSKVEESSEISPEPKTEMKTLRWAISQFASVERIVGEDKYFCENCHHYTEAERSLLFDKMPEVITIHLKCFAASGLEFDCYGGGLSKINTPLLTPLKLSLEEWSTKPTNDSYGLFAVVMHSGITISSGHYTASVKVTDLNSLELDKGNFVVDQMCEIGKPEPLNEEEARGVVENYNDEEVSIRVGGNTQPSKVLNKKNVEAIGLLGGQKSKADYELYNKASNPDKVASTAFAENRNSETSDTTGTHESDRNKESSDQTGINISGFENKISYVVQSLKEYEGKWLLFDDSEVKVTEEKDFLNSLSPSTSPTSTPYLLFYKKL
Chain of Glucocorticoid receptor (Homo sapiens) (P04150 whole entry, looked up, the tested form may be a part): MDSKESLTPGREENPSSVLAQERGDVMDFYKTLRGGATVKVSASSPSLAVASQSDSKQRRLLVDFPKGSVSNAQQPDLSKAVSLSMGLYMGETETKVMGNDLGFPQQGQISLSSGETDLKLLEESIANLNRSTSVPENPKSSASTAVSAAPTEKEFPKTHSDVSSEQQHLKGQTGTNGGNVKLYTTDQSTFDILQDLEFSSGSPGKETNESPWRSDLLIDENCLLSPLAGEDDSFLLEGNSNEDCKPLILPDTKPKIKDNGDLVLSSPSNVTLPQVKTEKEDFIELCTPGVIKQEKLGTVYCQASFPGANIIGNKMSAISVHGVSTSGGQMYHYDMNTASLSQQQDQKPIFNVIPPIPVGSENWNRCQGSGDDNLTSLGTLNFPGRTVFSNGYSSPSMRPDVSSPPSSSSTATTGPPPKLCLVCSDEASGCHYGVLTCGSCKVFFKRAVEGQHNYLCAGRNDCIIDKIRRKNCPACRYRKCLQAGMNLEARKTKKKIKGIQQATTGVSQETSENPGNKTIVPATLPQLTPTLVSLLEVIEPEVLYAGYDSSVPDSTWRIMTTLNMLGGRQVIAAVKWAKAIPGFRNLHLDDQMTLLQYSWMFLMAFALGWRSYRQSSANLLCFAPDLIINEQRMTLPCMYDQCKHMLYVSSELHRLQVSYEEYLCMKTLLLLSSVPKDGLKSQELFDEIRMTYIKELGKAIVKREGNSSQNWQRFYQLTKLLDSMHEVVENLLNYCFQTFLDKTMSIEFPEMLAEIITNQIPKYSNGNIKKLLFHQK
Chain of Rap guanine nucleotide exchange factor 4 (Homo sapiens) (Q8WZA2 whole entry, looked up): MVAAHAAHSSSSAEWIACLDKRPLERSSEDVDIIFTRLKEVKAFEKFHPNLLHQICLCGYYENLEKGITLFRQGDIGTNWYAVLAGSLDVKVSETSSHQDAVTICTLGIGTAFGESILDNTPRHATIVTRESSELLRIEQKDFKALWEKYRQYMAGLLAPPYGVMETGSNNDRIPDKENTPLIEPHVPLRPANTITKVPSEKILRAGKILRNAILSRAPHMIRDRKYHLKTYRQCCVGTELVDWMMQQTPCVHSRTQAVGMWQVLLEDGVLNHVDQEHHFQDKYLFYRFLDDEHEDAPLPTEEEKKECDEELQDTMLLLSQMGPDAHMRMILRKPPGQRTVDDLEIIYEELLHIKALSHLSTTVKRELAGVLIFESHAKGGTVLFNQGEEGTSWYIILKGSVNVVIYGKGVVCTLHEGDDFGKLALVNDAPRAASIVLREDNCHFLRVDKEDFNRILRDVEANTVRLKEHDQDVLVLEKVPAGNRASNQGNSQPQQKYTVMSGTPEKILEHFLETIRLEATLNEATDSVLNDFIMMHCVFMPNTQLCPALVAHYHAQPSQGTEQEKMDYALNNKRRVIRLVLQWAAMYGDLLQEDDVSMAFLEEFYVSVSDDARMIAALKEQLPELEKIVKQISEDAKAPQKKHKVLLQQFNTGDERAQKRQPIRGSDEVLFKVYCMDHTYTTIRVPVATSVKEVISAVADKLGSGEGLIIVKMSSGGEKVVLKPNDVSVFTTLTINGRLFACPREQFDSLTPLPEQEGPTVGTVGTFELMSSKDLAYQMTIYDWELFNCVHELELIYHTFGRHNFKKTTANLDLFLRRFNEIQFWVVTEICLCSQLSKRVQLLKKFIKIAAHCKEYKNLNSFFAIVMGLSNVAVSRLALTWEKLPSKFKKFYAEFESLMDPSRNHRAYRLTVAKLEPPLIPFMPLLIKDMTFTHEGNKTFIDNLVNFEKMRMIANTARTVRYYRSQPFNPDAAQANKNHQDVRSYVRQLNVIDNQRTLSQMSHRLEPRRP
Chain of Lysosomal acid glucosylceramidase (Homo sapiens) (P04062 whole entry, looked up): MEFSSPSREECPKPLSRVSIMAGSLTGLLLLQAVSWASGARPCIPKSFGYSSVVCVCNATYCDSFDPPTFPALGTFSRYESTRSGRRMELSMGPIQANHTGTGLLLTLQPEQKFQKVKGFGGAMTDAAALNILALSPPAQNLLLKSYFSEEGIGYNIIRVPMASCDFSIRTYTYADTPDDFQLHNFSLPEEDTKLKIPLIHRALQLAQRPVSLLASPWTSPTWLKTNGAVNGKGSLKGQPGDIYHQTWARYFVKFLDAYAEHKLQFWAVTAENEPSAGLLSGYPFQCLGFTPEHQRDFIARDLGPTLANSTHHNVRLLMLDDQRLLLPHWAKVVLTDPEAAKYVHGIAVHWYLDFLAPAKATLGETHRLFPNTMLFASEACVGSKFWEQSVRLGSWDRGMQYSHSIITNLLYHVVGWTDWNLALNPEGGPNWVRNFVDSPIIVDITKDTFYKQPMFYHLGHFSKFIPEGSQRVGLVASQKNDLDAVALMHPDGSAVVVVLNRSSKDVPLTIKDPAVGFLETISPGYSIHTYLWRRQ

Regarding `C=C[C@](C)(O)CCC1C(=C)CC(OC(C)=O)C2C(C)(C)CCCC12C` (stereo partly drawn), the Potency in [1] was 2.51 µM (active); in assay [7], 11.1 µM (active). The Potency result in assay [2], in assay [5] and in assay [6] was “inactive” in each case. For the same molecule, in assay [3], the outcome was inactive. Also, in assay [4], the activity change, negative = inhibition is -0.933% (inactive). Also, the values for the max response in assay [4] (setting [20]) and in assay [4] (setting [21]) were 1.16% and 0.207%, respectively.

Take `CN1CCN(c2ncc3nc(-c4ccccc4)c(=O)n(C)c3n2)CC1`: the Potency is > 11.4 µM (inactive) in [8], 15.8 µM (active) in [10], > 9.22 µM (inactive) in [13] and > 46 µM (inactive) in assay [14]. The figures for the activity change, negative = inhibition in assay [9], in [11] and in assay [4] were 19.6% (inactive), 23.4% (inactive) and 4.64% (inactive), respectively. Besides, in assay [12], the activity, negative = inhibition is 20% (inactive). In addition, the Potency result in assay [15], in assay [16], in assay [17] and in assay [18] was “inactive” in each case. The max response in [4] (setting [20]) is 14.1%; in assay [4] (setting [21]), 18.5%.

As for `COC(=O)[C@@H]1C2CC3c4[nH]c5cc(OC)ccc5c4CCN3CC2C[C@H](OC(=O)c2cc(OC)c(OC)c(OC)c2)C1OC` (stereo partly drawn), the Potency result in assay [19], in assay [5] and in assay [6] was “inactive” in each case. The Potency in assay [2] is 15.8 µM (active). Also, in assay [4], the activity change, negative = inhibition was -8.88% (inactive). Further, the results for the max response in assay [4] (setting [20]) and in assay [4] (setting [21]) were 3.77% and -5.55%, respectively.

For the molecule `N#CCCn1c(=O)c(-c2cc(F)cc(F)c2)nc2cnc(Oc3ccccc3)nc21`, the Potency in assay [8] was > 11.4 µM (inactive); in assay [10] it was 2 µM (active); in [13], > 9.22 µM (inactive); in [14] it was > 46 µM (inactive). Further, the activity change, negative = inhibition in [9] is -18% (inactive); in assay [11], 1.84% (inactive); in assay [4], 7.78% (inactive). Further, the activity, negative = inhibition in assay [12] was -2.23% (inactive). The Potency result in assay [15], in assay [16], in assay [17] and in assay [18] was “inactive” in each case. For the same molecule, the values for the max response in assay [4] (setting [20]) and in assay [4] (setting [21]) were 10.8% and 17.1%, respectively.

For the molecule `Clc1ccccc1-c1nc(NC2CCNCC2)c2ccccc2n1`, the Potency in assay [8] is > 11.4 µM (inactive); in [10], 20 µM (active); in assay [13] it was > 46 µM (inactive); in assay [14], > 46 µM (inactive); in assay [17] it was 10 µM (active). Further, the activity change, negative = inhibition is -8.89% (inactive) in assay [9], 7.15% (inactive) in assay [11] and 1.68% (inactive) in assay [4]. Besides, the activity, negative = inhibition in assay [12] was 3.31% (inactive). In addition, the Potency entry in assay [15], in assay [16] and in [18] was “inactive” in each case. Besides, the values for the max response in assay [4] (setting [20]) and in assay [4] (setting [21]) were 15.1% and 17.6%, respectively.

As to `COc1cc(C)c(C(=O)Oc2cc(C)c(C(=O)O)c(O)c2C)c(OC)c1C`, the Potency entry in assay [19], in assay [5] and in assay [6] was “inactive” throughout. In addition, the molecule was called inactive in [3]. Also, the activity change, negative = inhibition in [4] is 7.39% (inactive). The max response worked out at 9.06% in [4] (setting [20]) and 19.2% in assay [4] (setting [21]). In [7], the Potency was 49.4 µM (active).

With `COc1ccc2c(c1OC)C(=O)OC2C1c2c(cc3c(c2OC)OCO3)CCN1C` (stereo not drawn), the activity change, negative = inhibition in assay [9] was 11.6% [at 17.2 µM] (inactive); in assay [11], -3.27% [at 17.2 µM] (inactive); in assay [4], 0.209% (inactive). Further, the activity, negative = inhibition in [12] was 9.27% [at 17.2 µM] (inactive). The Potency in assay [13] was > 20.6 µM (inactive). The figures for the max response in assay [4] (setting [20]) and in assay [4] (setting [21]) were -33.3% and -33.7%, respectively.

With `CN(C)CCCO[C@H]1C([C@H](O)CO)O[C@@H]2OC(C)(C)O[C@@H]21` (stereo partly drawn), the activity change, negative = inhibition in [4] is 1.15% (inactive). Further, the max response in [4] (setting [20]) is 19.8%; in assay [4] (setting [21]), 24%.

As to `COc1ccc(-c2cc(=O)c3c(OC)c(OC)c(OC)c(OC)c3o2)cc1OC`, in assay [1], the Potency was 25.1 µM (active). Moreover, the Potency entry in [19] and in assay [18] was “inactive” throughout. The call in assay [3] was inactive. Further, in [4], the activity change, negative = inhibition is -10.1% (inactive). Also, the max response in [4] (setting [20]) is -11.8%; in assay [4] (setting [21]), -19.5%.
